The values that follow come from publication PMC11006913.

Numbering of substitutions follows the chain as printed.

Experiment in all cases: PBM; 200 nM protein, PBS
Common to all, as to conditions: dsDNA, one strand shown

In assay [1] the target is HOXB9 (Homo sapiens, UniProt P17482 171-250, T197M).
The next assay addresses PRRX1 (Homo sapiens, UniProt P54821 80-166, F113S).
The target of a further assay is HOXB6 (Homo sapiens, UniProt P17509 132-218, K202E).
The target of assay [2] is T1, PAX4 (Homo sapiens, UniProt O43316 9-242, R200K).
T1 sequence: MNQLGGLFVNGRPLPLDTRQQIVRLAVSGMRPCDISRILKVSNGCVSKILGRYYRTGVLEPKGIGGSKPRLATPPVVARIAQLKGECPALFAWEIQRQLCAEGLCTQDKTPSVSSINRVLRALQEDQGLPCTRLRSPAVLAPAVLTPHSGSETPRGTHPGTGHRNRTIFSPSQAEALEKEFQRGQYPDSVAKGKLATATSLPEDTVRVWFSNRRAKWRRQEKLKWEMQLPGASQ

For assay [3], the target named is T2, PAX4 (Homo sapiens, UniProt O43316 9-242).
T2 sequence: T1 sequence with K192R

Assay [4] deals with T3, PAX4 (Homo sapiens, UniProt O43316 9-242, R200Q).
T3 sequence: T1 sequence with K192Q

Assay [5] addresses T4, PAX4 (Homo sapiens, UniProt O43316 9-242, F177V).
T4 sequence: T1 sequence with F169V, K192R

The target of assay [6] is T5, PAX4 (Homo sapiens, UniProt O43316 9-242, F177Y).
T5 sequence: T1 sequence with F169Y, K192R

Assay [7] deals with T6, PAX4 (Homo sapiens, UniProt O43316 9-242, R227W).
T6 sequence: T1 sequence with K192R, R219W

The target of assay [8] is ALX4 (Homo sapiens, UniProt Q9H161 200-286).
Assay [9] concerns the target ALX4 (Homo sapiens, UniProt Q9H161 200-286, Q225E).
The target of assay [10] is HOXB9 (Homo sapiens, UniProt P17482 171-250).
Assay [11] has as its target HOXB9 (Homo sapiens, UniProt P17482 171-250, R186Q).
Assay [12] deals with HOXC10 (Homo sapiens, UniProt Q9NYD6 254-340).
The target in assay [13] is HOXD13 (Homo sapiens, UniProt P35453 263-343, T313R).
The target of assay [14] is HOXD13 (Homo sapiens, UniProt P35453 263-343).
The target in assay [15] is HOXC10 (Homo sapiens, UniProt Q9NYD6 254-340, K271E).
Assay [16] has as its target HOXD13 (Homo sapiens, UniProt P35453 263-343, T313A).
The target of assay [17] is HOXC9 (Homo sapiens, UniProt P31274 178-260, R222W).
For assay [18], the target named is HOXC9 (Homo sapiens, UniProt P31274 178-260, K195R).
The target in assay [19] is HOXC9 (Homo sapiens, UniProt P31274 178-260).
The target in assay [20] is ALX1 (Homo sapiens, UniProt Q15699 118-204, L144V).
Assay [21] concerns the target HOXC9 (Homo sapiens, UniProt P31274 178-260, R193K).
Assay [22] addresses ALX1 (Homo sapiens, UniProt Q15699 118-204, L144R).
In assay [23] the target is ALX1 (Homo sapiens, UniProt Q15699 118-204).
ALX1 (Homo sapiens, UniProt Q15699 118-204), sequence (Q15699 118-204): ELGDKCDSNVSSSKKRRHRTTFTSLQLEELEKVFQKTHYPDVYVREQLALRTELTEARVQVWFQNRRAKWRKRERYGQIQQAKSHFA

HOXB9 (Homo sapiens, UniProt P17482 171-250), sequence (P17482 171-250): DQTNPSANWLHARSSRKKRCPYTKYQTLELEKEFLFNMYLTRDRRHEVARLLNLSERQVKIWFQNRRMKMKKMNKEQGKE
HOXB9 (Homo sapiens, UniProt P17482 171-250, R186Q), sequence (P17482 171-250 R186Q): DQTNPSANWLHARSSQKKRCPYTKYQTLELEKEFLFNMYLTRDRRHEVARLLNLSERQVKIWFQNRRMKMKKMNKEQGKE
HOXC9 (Homo sapiens, UniProt P31274 178-260, R222W), sequence (P31274 178-260 R222W): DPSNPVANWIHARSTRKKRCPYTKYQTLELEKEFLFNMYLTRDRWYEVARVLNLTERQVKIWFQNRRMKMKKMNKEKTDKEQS
HOXB9 (Homo sapiens, UniProt P17482 171-250, T197M), sequence (P17482 171-250 T197M): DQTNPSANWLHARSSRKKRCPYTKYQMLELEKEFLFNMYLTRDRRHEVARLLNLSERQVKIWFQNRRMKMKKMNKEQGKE
HOXC9 (Homo sapiens, UniProt P31274 178-260, R193K), sequence (P31274 178-260 R193K): as the sequence (P31274 178-260 R222W) above, with R16K, W45R counted along it
HOXC10 (Homo sapiens, UniProt Q9NYD6 254-340, K271E), sequence (Q9NYD6 254-340 K271E): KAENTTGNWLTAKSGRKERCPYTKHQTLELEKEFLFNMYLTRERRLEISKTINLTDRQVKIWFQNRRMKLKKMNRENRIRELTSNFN
HOXB6, sequence (P17509 132-218 K202E): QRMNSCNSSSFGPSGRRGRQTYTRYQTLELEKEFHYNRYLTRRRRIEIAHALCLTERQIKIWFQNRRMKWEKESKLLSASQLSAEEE
HOXD13 (Homo sapiens, UniProt P35453 263-343, T313R), sequence (P35453 263-343 T313R): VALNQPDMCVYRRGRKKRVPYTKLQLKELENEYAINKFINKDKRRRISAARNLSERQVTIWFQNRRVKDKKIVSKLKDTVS
HOXD13 (Homo sapiens, UniProt P35453 263-343), sequence (P35453 263-343): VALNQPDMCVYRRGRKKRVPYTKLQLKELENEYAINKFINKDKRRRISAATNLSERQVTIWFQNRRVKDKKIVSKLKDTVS
ALX4 (Homo sapiens, UniProt Q9H161 200-286, Q225E), sequence (Q9H161 200-286 Q225E): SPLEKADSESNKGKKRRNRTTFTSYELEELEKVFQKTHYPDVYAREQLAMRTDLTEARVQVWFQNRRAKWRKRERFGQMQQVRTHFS
HOXC10 (Homo sapiens, UniProt Q9NYD6 254-340), sequence (Q9NYD6 254-340): as the sequence (Q9NYD6 254-340 K271E) above, with E18K counted along it
HOXD13 (Homo sapiens, UniProt P35453 263-343, T313A), sequence (P35453 263-343 T313A): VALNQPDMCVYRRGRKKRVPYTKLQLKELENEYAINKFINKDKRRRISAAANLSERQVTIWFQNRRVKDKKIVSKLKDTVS
ALX4 (Homo sapiens, UniProt Q9H161 200-286), sequence (Q9H161 200-286): as the sequence (Q9H161 200-286 Q225E) above, with E26Q counted along it
ALX1 (Homo sapiens, UniProt Q15699 118-204, L144R), sequence (Q15699 118-204 L144R): as the sequence (Q15699 118-204) above, with L27R counted along it
HOXC9 (Homo sapiens, UniProt P31274 178-260, K195R), sequence (P31274 178-260 K195R): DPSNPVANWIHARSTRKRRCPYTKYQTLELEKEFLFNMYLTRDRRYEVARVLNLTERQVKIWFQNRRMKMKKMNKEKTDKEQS
PRRX1, sequence (P54821 80-166 F113S): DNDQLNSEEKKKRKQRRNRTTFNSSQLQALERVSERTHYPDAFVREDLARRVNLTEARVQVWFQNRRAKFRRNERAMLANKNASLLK
HOXC9 (Homo sapiens, UniProt P31274 178-260), sequence (P31274 178-260): as the sequence (P31274 178-260 R222W) above, with W45R counted along it
ALX1 (Homo sapiens, UniProt Q15699 118-204, L144V), sequence (Q15699 118-204 L144V): as the sequence (Q15699 118-204) above, with L27V counted along it

Take AATTATAT: the binding signal in the assay with HOXB9 [1] was 9.99 upbm affinity estimate (log intensity, higher = more binding, comparable within an allelic series); with PRRX1, 11.1 upbm affinity estimate (log intensity, higher = more binding, comparable within an allelic series); with HOXB6, 9.99 upbm affinity estimate (log intensity, higher = more binding, comparable within an allelic series).
With ATTAATAC, the binding signal is 10.1 upbm affinity estimate (log intensity, higher = more binding, comparable within an allelic series) with HOXB9 [1]; 11.8 upbm affinity estimate (log intensity, higher = more binding, comparable within an allelic series) with PAX4 [2]; 12.2 upbm affinity estimate (log intensity, higher = more binding, comparable within an allelic series) with PAX4 [3]; 10.1 upbm affinity estimate (log intensity, higher = more binding, comparable within an allelic series) in the assay with HOXB6; 11.8 upbm affinity estimate (log intensity, higher = more binding, comparable within an allelic series) with PAX4 [4]; 10.6 upbm affinity estimate (log intensity, higher = more binding, comparable within an allelic series) with PAX4 [5]. The binding signal in the assay with PAX4 [6] is 11.1 upbm affinity estimate (log intensity, higher = more binding, comparable within an allelic series); with PAX4 [7] it was 11.1 upbm affinity estimate (log intensity, higher = more binding, comparable within an allelic series).
Regarding TCCCGGGA, the binding signal with HOXB9 [1] is 8.9 upbm affinity estimate (log intensity, higher = more binding, comparable within an allelic series); with ALX4 [8], 8.7 upbm affinity estimate (log intensity, higher = more binding, comparable within an allelic series); with ALX4 [9], 8.23 upbm affinity estimate (log intensity, higher = more binding, comparable within an allelic series); with HOXB9 [10], 8.93 upbm affinity estimate (log intensity, higher = more binding, comparable within an allelic series); in the assay with HOXB9 [11], 8.89 upbm affinity estimate (log intensity, higher = more binding, comparable within an allelic series).
Regarding AATAAAAC, the binding signal was 9.76 upbm affinity estimate (log intensity, higher = more binding, comparable within an allelic series) with HOXB9 [1]; 12.3 upbm affinity estimate (log intensity, higher = more binding, comparable within an allelic series) with HOXC10 [12]; 10.6 upbm affinity estimate (log intensity, higher = more binding, comparable within an allelic series) in the assay with ALX4 [9]; 11.8 upbm affinity estimate (log intensity, higher = more binding, comparable within an allelic series) with HOXB9 [10]; 10.9 upbm affinity estimate (log intensity, higher = more binding, comparable within an allelic series) in the assay with HOXD13 [13]; 11.9 upbm affinity estimate (log intensity, higher = more binding, comparable within an allelic series) in the assay with HOXD13 [14]. Moreover, the binding signal in the assay with HOXC10 [15] was 11.7 upbm affinity estimate (log intensity, higher = more binding, comparable within an allelic series); with HOXD13 [16] it was 11.6 upbm affinity estimate (log intensity, higher = more binding, comparable within an allelic series); with HOXB9 [11] it was 11.5 upbm affinity estimate (log intensity, higher = more binding, comparable within an allelic series); in the assay with HOXC9 [17] it was 11.2 upbm affinity estimate (log intensity, higher = more binding, comparable within an allelic series).
As for CCCAGGCC, the binding signal with HOXB9 [1] is 8.39 upbm affinity estimate (log intensity, higher = more binding, comparable within an allelic series); in the assay with HOXC9 [18], 9.5 upbm affinity estimate (log intensity, higher = more binding, comparable within an allelic series); with HOXB9 [10], 8.27 upbm affinity estimate (log intensity, higher = more binding, comparable within an allelic series); in the assay with HOXC9 [19], 9.64 upbm affinity estimate (log intensity, higher = more binding, comparable within an allelic series); with ALX1 [20], 6.55 upbm affinity estimate (log intensity, higher = more binding, comparable within an allelic series); with HOXC9 [21] it was 9.51 upbm affinity estimate (log intensity, higher = more binding, comparable within an allelic series). Further, the binding signal was 6.47 upbm affinity estimate (log intensity, higher = more binding, comparable within an allelic series) in the assay with ALX1 [22]; 8.29 upbm affinity estimate (log intensity, higher = more binding, comparable within an allelic series) in the assay with HOXB9 [11]; 9.62 upbm affinity estimate (log intensity, higher = more binding, comparable within an allelic series) with HOXC9 [17]; 6.28 upbm affinity estimate (log intensity, higher = more binding, comparable within an allelic series) with ALX1 [23].
For ATAAAATA, the binding signal in the assay with HOXB9 [1] was 9.86 upbm affinity estimate (log intensity, higher = more binding, comparable within an allelic series); with HOXC10 [12], 12.3 upbm affinity estimate (log intensity, higher = more binding, comparable within an allelic series); with HOXB9 [10], 11.8 upbm affinity estimate (log intensity, higher = more binding, comparable within an allelic series); in the assay with HOXD13 [13], 10.8 upbm affinity estimate (log intensity, higher = more binding, comparable within an allelic series); with HOXC9 [21], 12.5 upbm affinity estimate (log intensity, higher = more binding, comparable within an allelic series); with HOXD13 [14], 11.8 upbm affinity estimate (log intensity, higher = more binding, comparable within an allelic series). In addition, the binding signal is 11.7 upbm affinity estimate (log intensity, higher = more binding, comparable within an allelic series) in the assay with HOXC10 [15]; 11.6 upbm affinity estimate (log intensity, higher = more binding, comparable within an allelic series) with HOXD13 [16]; 11.4 upbm affinity estimate (log intensity, higher = more binding, comparable within an allelic series) in the assay with HOXB9 [11]; 11.3 upbm affinity estimate (log intensity, higher = more binding, comparable within an allelic series) with HOXC9 [17].
